# Shown are actives, neighbours in structure and some others; about 3.8% of the full set was active somewhere.
# PAFAH2 inh – PAFAH2 enzyme inhibitors, primary screen, biochemical, fluorescence polarization, human; recombinant PAFAH2, FP-rhodamine activity probe; Platelet-activating factor acetylhydrolase 2, cytoplasmic (Homo sapiens), Q99487; actives 0.99% (n = 340,000); inhibition, % at 3.39 µM;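 active = inhibition above the mean over all tested compounds plus 3 SD, cut at about 30% in these data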;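 also: inhibitors block probe labeling of enzyme so polarization drops; 0% = enzyme with DMSO and 100% = wells lacking PAFAH2 protein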
# PAFAH1B3 FP inh – PAFAH1B3 enzyme inhibitors, primary screen, biochemical, fluorescence polarization, human. Platelet-activating factor acetylhydrolase IB subunit alpha1 (Homo sapiens), Q15102. recombinant PAFAH1B3, FP-rhodamine probe. AID 492972, 2010. actives 0.28% (n = 340,000). inhibition, % at 3.39 µM;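 active = inhibition above the screen-wide average of all tested compounds plus 3 SD, cut at about 25% in these data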;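 also: 0% = enzyme with DMSO only and 100% = wells lacking PAFAH1B3 protein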
# PfM18AAP inh-1 – PfM18AAP inhibitors, malaria aminopeptidase, primary screen, biochemical, QFRET, recombinant enzyme; inhibition, % at 7.35 µM; H-Glu-NHMec fluorogenic cleavage; actives 1.2% (n = 290,000);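 active = inhibition above the campaign mean inhibition over all tested compounds plus 3 SD, cut at about 28% in these data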;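 also: 0% = plate median of test compound wells and 100% = 2 mM ZnCl2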
# PAFAH1B2 FP inh – PAFAH1B2 enzyme inhibitors, primary screen, biochemical, fluorescence polarization, human; Platelet-activating factor acetylhydrolase IB subunit alpha2 (Homo sapiens), P68402; recombinant PAFAH1B2, FP-rhodamine activity probe; inhibition, % at 3.39 µM; actives 1.2% (n = 340,000);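 active = inhibition above the mean of all tested compounds plus 3 SD, cut at about 24% in these data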;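 also: 0% = enzyme with DMSO and 100% = wells lacking PAFAH1B2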
# pPAFAH FP inh – pPAFAH enzyme inhibitors, primary screen, biochemical, fluorescence polarization, human. Platelet-activating factor acetylhydrolase (Homo sapiens), Q13093. inhibition, % at 3.39 µM. recombinant pPAFAH, FP-rhodamine probe fluorescence polarization. actives 1.5% (n = 330,000);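 active = inhibition above the mean inhibition across the screen plus 3 SD, cut at about 25% in these data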;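 also: inhibitors block binding of the rhodamine activity-based probe so polarization drops; 0% = enzyme with DMSO and 100% = wells lacking pPAFAH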
# Target sequence (Q13093 whole entry, looked up): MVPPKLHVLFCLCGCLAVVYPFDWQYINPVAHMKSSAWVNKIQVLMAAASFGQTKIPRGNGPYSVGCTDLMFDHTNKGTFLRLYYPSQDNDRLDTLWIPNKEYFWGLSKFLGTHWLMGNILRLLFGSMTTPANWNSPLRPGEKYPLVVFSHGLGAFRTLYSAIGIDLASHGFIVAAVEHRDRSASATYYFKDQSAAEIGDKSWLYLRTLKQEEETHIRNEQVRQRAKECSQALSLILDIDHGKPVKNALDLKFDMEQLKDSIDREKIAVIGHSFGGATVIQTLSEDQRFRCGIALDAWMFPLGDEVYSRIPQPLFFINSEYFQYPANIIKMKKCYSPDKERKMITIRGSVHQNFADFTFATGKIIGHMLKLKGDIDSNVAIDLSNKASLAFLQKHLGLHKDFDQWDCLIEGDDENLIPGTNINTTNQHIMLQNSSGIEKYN
# Pemphigus Ab inh – inhibitors of pemphigus antibody binding to DSG3, primary screen, biochemical, bead-based, flow cytometry, scFv-GFP. Desmoglein-3 (Homo sapiens), P32926. DSG3-coupled beads, scFv-anti-DSG3-GFP binding; stronger effect = lower value. binding (percent of control), % at 10 µM. actives 0.48% (n = 310,000);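 active = binding more than 3 SD below its plate's average and above zero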;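 also: hits lower antibody fragment binding to DSG3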
# PfM18AAP inh-2 – PfM18AAP inhibitors, malaria aminopeptidase, confirmation, biochemical, QFRET, recombinant enzyme, triplicate; shares compounds with PfM18AAP inh-1; H-Glu-NHMec fluorogenic cleavage; actives 28% (n = 2,400); inhibition, % at 7.35 µM; AID 2170, 2009;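 active = mean inhibition over replicate wells above the hit cutoff set for the earlier primary screen, cut at about 29% in these data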;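 also: 0% = median of test compound wells and 100% = 2 mM ZnCl2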
# CTSL1 confirm – cathepsin L1 inhibitors, retest, confirmation, counter-screen for PFM18AAP inhibitor project, biochemical, QFRET, triplicate | purified cathepsin L1, Z-Leu-Arg-MCA fluorescence | shares compounds with PfM18AAP inh-1 | 2,400 tested, under 10 active | AID 2178, 2009 | inhibition, % at 5.96 µM;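 active = average inhibition across replicates above the hit cutoff set in the earlier primary screen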;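 also: 0% = median of test compound wells and 100% = Z-Phe-Ala-diazomethylketone 1 µM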
# The depositor's hits bear a star; · = not tested or not shown.
SMILES,PAFAH2 inh,PAFAH1B3 FP inh,PfM18AAP inh-1,PAFAH1B2 FP inh,pPAFAH FP inh,Pemphigus Ab inh,PfM18AAP inh-2,CTSL1 confirm
COc1ccc(-n2c(O)c(/C=C3\C=Nc4ccccc43)c(=O)[nH]c2=O)cc1,12,10,32*,0,·,134,0,-2
COc1ccc(N2C(=O)C3C(C2=O)C3(c2ccccc2)c2ccccc2)cc1 (centres undefined),-4,4,-2,3,-2,110,·,·
S=C(Nc1ccc(Cl)cc1Cl)Nn1cnnc1,-4,1,79*,4,5,80,77*,0
S=c1[nH]nc(Cn2nnc3ccccc32)n1-c1ccccc1,-2,14,42*,5,2,103,0,0
Fc1ccc(CNn2cnnc2SCc2ccc(F)cc2)cc1,0,6,-13,16,8,·,·,·
COc1ccc(C2=Nc3ccccc3OC2)cc1,-4,0,39*,2,3,112,-26,-1
Cc1cc(C)c(NC(=S)NCC2CCN(C(C)c3ccccc3)C2)c(C)c1 (centres undefined),5,4,53*,4,-2,96,3,-2
Fc1ccccc1/C=N/Nc1ncnc2nc[nH]c12,5,3,33*,3,-8,103,-28,3
CCOC(=O)Cc1csc(NC(=O)NC2(C(F)(F)F)Oc3ccc(Cl)cc3O2)n1 (centres undefined),13,11,97*,4,3,102,73*,-2
S=C(NCCc1ccccc1)Nc1c(Cl)cccc1Cl,-4,12,41*,4,-2,108,-4,-5
O=C(CCS(=O)(=O)c1ccc(Br)cc1)NCc1ccc(F)cc1,-12,2,0,7,1,100,·,·
O=C(O)C1=C[C@@H](c2ccc3c(c2)OCO3)C[C@@H](OCc2ccc(CO)cc2)O1,2,-3,36*,7,7,99,-13,2
COc1ccc(C(=O)N2CCCC(CNC(=O)c3ccccc3Cl)C2)o1 (centres undefined),0,7,-1,0,6,100,·,·
O=C1NC(Cc2ccccc2)c2nc3ccc(Cl)cc3c(=O)n2-c2ncccc21 (centres undefined),·,·,·,·,·,102,·,·
COc1cccc(C(=O)NC(=S)Nn2cnnc2)c1OC,2,7,73*,2,1,111,60*,-9
O=C(NC1CCCC1)c1ccc(Cn2c(=O)[nH]c3ccsc3c2=O)cc1,-8,11,-13,8,6,101,·,·
CN(Cc1ccno1)Cc1cn(Cc2ccccc2)nc1-c1ccc2c(c1)OCO2,3,3,8,10,6,87,·,·
NC(=O)C1CCN(c2nc(-c3ccc4c(c3)OCCO4)cs2)CC1,·,·,·,·,4,·,·,·
COc1cccc(S(=O)(=O)N(C)C[C@H]2OCc3cnnn3CCCC(=O)N([C@H](C)CO)C[C@@H]2C)c1,·,·,·,·,·,109,·,·
CCOC(=O)c1[nH]c2ccc(F)cc2c1NC(=O)c1ccccc1C(=O)O,-6,5,33*,6,·,102,-34,3
NC(=O)c1ccsc1NC(=O)COC(=O)/C=C/c1ccccc1[N+](=O)[O-],15,8,·,5,13,98,·,·
COCCC1CCCCN1C(=O)c1cc(COc2ccc(-n3cncn3)cc2)on1 (centres undefined),-5,-2,-1,8,4,·,·,·
Cc1cc(C)c(C#N)c(SCCS(=O)(=O)c2ccc(C(C)(C)C)cc2)n1,1,0,-5,-1,-2,106,·,·
CCOC(=O)C(=CNc1cscc1S(=O)(=O)C(C)C)C(=O)OCC,-5,6,-1,8,6,111,·,·
